Measurements as given in PubChem BioAssay (NCI).
This is part of a sample that, as a whole, favours compounds with a hit. Of some 83,000 tested, about 20% had one in any assay.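 In brief: 96-well plates, 48 h treatment, single concentration, percent growth endpoint.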 Calls of active or inactive are those of the source. How the source made its calls: active means growth percent below 10; inactive means the rest.

Key:
Experiment in all cases: NCI-60 one-dose screen, 48 h (100 = growth as untreated, 0 = no growth, -100 = all killed)
[1] = system: DU-145 prostate; conditions: 10 µM unless noted
[2] = system: K-562 leukemia; conditions: 10 µM unless noted
[3] = system: MALME-3M melanoma; conditions: 10 µM unless noted
[4] = system: MDA-MB-231 breast; conditions: 10 µM unless noted
[5] = system: RXF 393 renal; conditions: 10 µM unless noted
[6] = system: SF-268 CNS; conditions: 10 µM unless noted
[7] = system: SF-295 CNS; conditions: 10 µM unless noted
[8] = system: SF-539 CNS; conditions: 10 µM unless noted
[9] = system: UACC-257 melanoma; conditions: 10 µM
[10] = system: M14 melanoma; conditions: 10 µM unless noted
[11] = system: HCT-15 colon; conditions: 10 µM unless noted
[12] = system: HT29 colon; conditions: 10 µM unless noted
[13] = system: SNB-75 CNS; conditions: 10 µM unless noted
[14] = system: SNB-19 CNS; conditions: 10 µM unless noted
[15] = system: U251 CNS; conditions: 10 µM unless noted
[16] = system: PC-3 prostate; conditions: 10 µM unless noted
[17] = system: SK-MEL-5 melanoma; conditions: 10 µM unless noted
[18] = system: UACC-62 melanoma; conditions: 10 µM unless noted
[19] = system: LOX IMVI melanoma; conditions: 10 µM unless noted
[20] = system: SK-MEL-28 melanoma; conditions: 10 µM unless noted

Measured: growth

Cn1cc(-c2nn3cc(-c4ccncc4)nc3s2)c2cc(Cl)ccc21
inactive: [1] 74.3% | [3] 48.2% | [4] 73.5% | [5] 75.9% | [6] 67.9% | [7] 35.1% | [8] 82.1% | [9] 89.1% | [10] 52.5% | [13] 88.6% | [14] 83% | [15] 56.6% | [16] 14.6% | [17] 55.7% | [18] 54.5% | [19] 39.4% | [20] 88.1%
active: [2] -1.66% | [11] 5.44% | [12] 4.2%

CCOC(=O)/C=c1\sc2n(c1=O)C1C(NN=2)N(CC)C(=O)N1CC (stereo not given)
inactive: [1] 75.3% | [2] 24.1% | [3] 49.1% | [4] 66.8% | [5] 70.2% | [6] 81.1% | [7] 46% | [8] 54.4% | [9] 71.5% | [10] 44.7% | [11] 31% | [12] 26.4% | [13] 52.2% | [14] 54.2% | [15] 68.9% | [16] 55.7% | [17] 54% | [18] 39% | [19] 53.5% | [20] 71.9%

C/C(=C(/C)C1CC1CCN(C(=O)c1ccc([N+](=O)[O-])cc1)S(=O)(=O)c1ccc(C)cc1)C1CCCCC1 (stereo not given)
inactive: [1] 96.6% | [2] 74.7% | [3] 98.3% | [4] 97.3% | [5] 105% | [6] 96.5% | [7] 104% | [8] 100% | [9] 96.9% | [10] 97.7% | [11] 98.1% | [12] 99.2% | [13] 106% | [14] 92.5% | [15] 94.7% | [16] 85.4% | [17] 99.4% | [18] 79.7% | [19] 93.9% | [20] 101%

COc1ccc(-c2nc3cc(Cl)c(Cl)cc3n2CC(=O)N=Nc2c(O)[nH]c3ccc(Br)cc23)cc1
inactive: [2] 21.6% | [8] 14.9% | [9] 61.9% | [13] 47.3% | [14] 22% | [17] 51.5%
active: [1] -48.4% | [3] -38.5% | [4] 0.262% | [5] -58.3% | [6] 9.74% | [7] -50% | [10] -48.8% | [11] -44.8% | [12] -24% | [15] -58% | [16] -47.1% | [18] 4.88% | [19] -77.9% | [20] -66.9%

CC(=O)Nc1ccc(C)c(Nc2cc(-c3ccc(-n4cccn4)cc3)[nH]n2)c1
inactive: [1] 81.5% | [2] 19% | [3] 73.6% | [4] 82.8% | [5] 52.8% | [6] 60.6% | [7] 46.1% | [8] 41.3% | [9] 64.4% | [10] 19.2% | [11] 41.3% | [12] 27.8% | [13] 64.2% | [14] 45.7% | [15] 42.5% | [16] 65.3% | [17] 53.6% | [18] 46.7% | [19] 60% | [20] 61%

CCOC(=O)/C(F)=C/C1CC1CCc1cccc(C(F)(F)F)c1 (stereo not given)
inactive: [1] 110% | [2] 111% | [3] 106% | [4] 107% | [5] 129% | [6] 105% | [7] 99.6% | [8] 99.4% | [9] 111% | [10] 98.9% | [11] 101% | [12] 107% | [13] 102% | [14] 97.1% | [15] 113% | [16] 105% | [17] 100% | [18] 96.5% | [19] 102% | [20] 98.8%

COc1ccc(Cn2cc3c(c2-c2ccccc2)CCCc2cnoc2-3)cc1
inactive: [1] 78.9% | [2] 28.5% | [3] 41.9% | [4] 60.8% | [5] 76.4% | [6] 73.1% | [7] 30% | [8] 52.6% | [9] 76% | [10] 40.5% | [11] 32.5% | [12] 20.4% | [13] 51.2% | [14] 61% | [15] 57.7% | [16] 60% | [17] 50.1% | [18] 42.7% | [19] 53.5% | [20] 62%

CS(=O)c1nccc(-c2c(-c3ccc(F)c(OCCc4ccc(F)cc4)c3)nc3sccn23)n1 (stereo not given)
active: [1] 1.03% | [2] 7.91% | [9] -0.163% | [12] 7.84%
inactive: [3] 55.6% | [4] 45% | [5] 60.9% | [6] 93.3% | [7] 98.3% | [8] 91.2% | [10] 67.6% | [11] 11.7% | [13] 88.7% | [14] 70.8% | [15] 92.6% | [16] 60.5% | [17] 99.1% | [18] 86% | [19] 19.9% | [20] 64.8%

Cc1ccc(/C=C/CC(=O)Nc2ccc(C(=O)Nc3ccc(F)cc3N)nc2)cn1
inactive: [1] 34.9% | [2] 20.4% | [3] 23.9% | [4] 54.7% | [5] 37.2% | [6] 45.2% | [7] 49.1% | [8] 40.8% | [9] 32.9% | [10] 35.5% | [11] 52.3% | [12] 15.9% | [13] 36.7% | [14] 60% | [15] 44.9% | [16] 42.9% | [17] 20.9% | [18] 21.8% | [19] 24.3% | [20] 25.3%

CCCCCCNC(=O)Oc1ccc(/C(=C(/C)c2ccc(Cl)cc2)c2ccc(OCCN3CCCC3)cc2)cc1
inactive: [1] 69.2% | [4] 30.6% | [6] 61.9% | [13] 67.2% | [14] 45% | [15] 29.6% | [16] 37.5% | [17] 14.9% | [18] 20.8%
active: [2] 6.52% | [3] -70.8% | [5] 9.25% | [7] -32.7% | [8] -24.4% | [9] -16.5% | [10] -54.3% | [11] 0.291% | [12] -17.7% | [19] -98.6% | [20] -49.4%

CCN(CC)Cc1c(-c2cccc(OC(F)(F)F)c2)[nH]c2ccc(N3CCCC3)cc2c1=O
inactive: [1] 99.7% | [2] 87.8% | [3] 86% | [4] 87% | [5] 74.1% | [6] 89.1% | [7] 102% | [8] 95% | [9] 91.3% | [10] 96.9% | [11] 90.1% | [12] 104% | [13] 88.1% | [14] 90.6% | [15] 99.6% | [16] 90.5% | [17] 98.3% | [18] 82.7% | [19] 90.9% | [20] 92.2%

CCOC(=O)c1c(NC(=O)c2ccc(F)cc2F)sc2c1CCC(=O)C2
inactive: [1] 94.9% | [2] 86.7% | [3] 118% | [4] 97.2% | [5] 117% | [6] 91.9% | [7] 95.1% | [8] 79.3% | [9] 102% | [10] 111% | [11] 80.6% | [12] 103% | [13] 94.3% | [14] 67.2% | [15] 53.5% | [16] 93.7% | [17] 98.5% | [18] 83.4% | [19] 80.7% | [20] 112%

Cc1ccc(NC(=O)c2cc(/C=C/C(=O)NO)cc(C(F)(F)F)c2)cc1Nc1nccc(-c2cccnc2)n1
active: [2] 5.9% | [3] -19.2% | [4] -24.7% | [5] -8.53% | [6] -3.6% | [7] -4.95% | [8] -15.2% | [9] -38.8% | [10] -20.7% | [12] 7.3% | [13] -5.81% | [14] -0.0394% | [15] -65.1% | [17] -88% | [18] -41.3% | [19] -68.2% | [20] -7.78%
inactive: [1] 14.1% | [11] 55.2% | [16] 18.9%

N#C/C(=C\c1ccc(N2CCCCC2)cc1)C(=O)Nc1sc2c(c1C#N)CCC2
inactive: [1] 101% | [2] 90.7% | [3] 100% | [4] 96.4% | [5] 83.5% | [6] 90.3% | [7] 95.8% | [8] 89.6% | [9] 91.7% | [10] 102% | [11] 95% | [12] 98.8% | [13] 86.8% | [14] 99.2% | [15] 96.8% | [16] 91.5% | [17] 98.7% | [18] 90.2% | [19] 89.8% | [20] 95.2%

CN(C)CCn1c2ccc(N)cc2c2nc3ccccc3nc21
active: [19] 9.95%
inactive: [1] 25.3% | [2] 13.7% | [3] 44.1% | [4] 32.7% | [5] 35.4% | [6] 43.4% | [7] 32.3% | [8] 21.3% | [9] 38.4% | [10] 35.9% | [11] 21.1% | [12] 21.3% | [13] 54.2% | [14] 32.1% | [15] 33.4% | [16] 38.6% | [17] 27% | [18] 35.2% | [20] 54.5%

Cc1ccccc1NC1CC(=O)N(c2ccc(Cl)cc2Cl)C1=O (stereo not given)
inactive: [1] 103% | [2] 107% | [3] 98.9% | [4] 104% | [5] 112% | [6] 99.4% | [7] 102% | [8] 93.1% | [9] 98.5% | [10] 102% | [11] 101% | [12] 104% | [13] 90.9% | [14] 95.6% | [15] 99.5% | [16] 97.2% | [17] 94.4% | [18] 99.8% | [19] 94.4% | [20] 105%
